Assay results from PubChem BioAssay (EPA / NIEHS).
Several values for one entry are separate records, joined by “and”; a condition that tells them apart may be missing. Equal entries are not always repeated. Records with an inconclusive call do not appear. A structure can be active in one record and inactive in another. Activity calls are given as the source filed them. Rule for the calls: active = hit-call score of the fitted dose curve at least 0.9, where 1 is the maximum; inconclusive = response in the unintended direction; inactive = score below 0.9.

How the values were obtained:
[1] = target: human Thyroid hormone Receptor beta (TRb), THRB (gene 7068) (UniProt P10828); assay: ATG_hTRb_XSP1: Attagene TRANS-FACTORIAL Multi-Species (XSP1) HepG2 Assay for human Thyroid hormone Receptor beta (TRb) (AID 2283808)
Method in brief: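 Readout is reporter mRNA induction measured by RT-PCR, fluorescent labelling and capillary electrophoresis, fitted upward relative to DMSO. Transiently transfected human HepG2 cells expressing NR-Gal4 chimeras were dosed for 24 h, medium containing 3 nM 6-alpha-fluorotestosterone.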

[2] = target: zebrafish Thyroid Hormone Receptor beta (TRb), thrb (gene 30607) (UniProt Q9PVE4); assay: ATG_zfTRb_XSP1: Attagene TRANS-FACTORIAL Multi-Species (XSP1) HepG2 Assay for zebrafish Thyroid Hormone Receptor beta (TRb) (AID 2283809)
Method in brief: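 HepG2 cells transiently transfected with multiplexed GAL4-UAS reporter units expressing chimeric zebrafish TRb–Gal4. Dosed 24 h with 3 nM 6-alpha-fluorotestosterone present; reporter mRNA measured by RT-PCR, HpaI digestion and capillary electrophoresis; gain of signal versus DMSO.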

[3] = ATG_XTT_Cytotoxicity_XSP1: Cytotoxicity Assessment in the Attagene TRANS-FACTORIAL Multi-Species (XSP1) HepG2 Assay (AID 2283810)
Method in brief: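 XTT viability readout taken at 24 hours post-dosing in HepG2 liver cells co-treated with 3 nM 6-alpha-fluorotestosterone. Signal loss relative to DMSO controls reflects cytotoxicity.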

[4] = ATG_M_06_XSP2: Attagene TRANS-FACTORIAL Multi-Species (XSP2) HepG2 Assay for M06 Transcription Factor (Internal Marker) (AID 2283811);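 note: hits are increases in signal above the DMSO baseline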
Method in brief: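 Cells of the human liver line HepG2 carried transfected reporter transcription units and were treated for 24 h. Induced reporter transcripts were detected by fluorescence after RT-PCR and capillary electrophoresis, with activity fitted in the gain direction against DMSO.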

[5] = test system: turtle Estrogen Receptor (ERa), gene 101933533; assay: ATG_trERa_XSP2: Attagene TRANS-FACTORIAL Multi-Species (XSP2) HepG2 Assay for turtle Estrogen Receptor (ERa) (AID 2283812);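 note: actives raise reporter signal above DMSO so AC50 reflects agonist activity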
Method in brief: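 Readout is reporter mRNA quantified by RT-PCR with capillary electrophoresis after 24 h compound exposure, increase relative to DMSO. Uses transiently transfected human HepG2 liver cells carrying a chimeric turtle ERa-Gal4 receptor driving GAL4-UAS reporters.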

[6] = test system: turtle Androgen Receptor (AR), gene 101947425; assay: ATG_trAR_XSP2: Attagene TRANS-FACTORIAL Multi-Species (XSP2) HepG2 Assay for turtle Androgen Receptor (AR) (AID 2283815);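 for AC50: potency for gain of reporter signal meaning activation above DMSO baseline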
Method in brief: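 Reporter transcripts were quantified via RT-PCR and capillary electrophoresis and fitted upward against DMSO. Transiently transfected human HepG2 cells carrying NR-Gal4 chimeras were exposed 24 h, with 3 nM 6-alpha-fluorotestosterone plus 1.5 nM norgestrel added.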

[7] = target: zebrafish Estrogen Receptor (ER1), esr1 (gene 259252) (UniProt P57717); assay: ATG_zfER1_XSP2: Attagene TRANS-FACTORIAL Multi-Species (XSP2) HepG2 Assay for zebrafish Estrogen Receptor (ER1) (AID 2283816)
Method in brief: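 After 24 h compound exposure, RNA from transfected HepG2 cells was reverse-transcribed and reporter transcripts resolved by capillary electrophoresis. The TRANS format reads exogenous zebrafish ER1-Gal4 chimera activity on GAL4-UAS elements; gain of signal against DMSO.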

[8] = target: chicken Estrogen Receptor (ERa), ESR1 (gene 396099) (UniProt P06212); assay: ATG_chERa_XSP2: Attagene TRANS-FACTORIAL Multi-Species (XSP2) HepG2 Assay for chicken Estrogen Receptor (ERa) (AID 2283817);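 note: actives raise reporter signal above DMSO so AC50 reflects ER activation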
Method in brief: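 Exogenous chicken ERa-Gal4 chimera activity was assessed in transfected human liver HepG2 cells after 24 h of treatment. Induced reporter mRNA was quantified fluorescently by capillary electrophoresis, with DMSO as baseline.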

[9] = test system: zebrafish Estrogen Receptor (ER2a), gene 317734; assay: ATG_zfER2a_XSP2: Attagene TRANS-FACTORIAL Multi-Species (XSP2) HepG2 Assay for zebrafish Estrogen Receptor (ER2a) (AID 2283818);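 note: hits raise reporter mRNA so AC50 reflects activation of zebrafish ER2a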
Method in brief: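 Multiplexed trans-reporter readout: RT-PCR then capillary electrophoresis of reporter transcripts after 24 h compound treatment. Human HepG2 carries transfected zebrafish ER2a-Gal4 chimera; 3 nM 6-alpha-fluorotestosterone plus 1.5 nM norgestrel present. Induction scored against DMSO.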

[10] = test system: chicken Androgen Receptor (AR), gene 422165; assay: ATG_chAR_XSP2: Attagene TRANS-FACTORIAL Multi-Species (XSP2) HepG2 Assay for chicken Androgen Receptor (AR) (AID 2283819);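 note: hits raise reporter mRNA above DMSO so potency is for activation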
Method in brief: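 Readout is reporter mRNA induction via RT-PCR/capillary electrophoresis after 24 h chemical exposure, positive direction relative to DMSO. Transiently transfected HepG2 express chimeric chicken AR–GAL4; AR stimulated by 3 nM 6-alpha-fluorotestosterone and 1.5 nM norgestrel.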

[11] = test system: frog Estrogen Receptor (ER), gene 398734; assay: ATG_frER1_XSP2: Attagene TRANS-FACTORIAL Multi-Species (XSP2) HepG2 Assay for frog Estrogen Receptor (ER) (AID 2283821);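 note: hits raise reporter mRNA above DMSO baseline so potency means agonist or activator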
Method in brief: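 Gain-of-signal mRNA reporter assay, HepG2 human liver cells, 24 h dosing; transcripts read by fluorescent RT-PCR fragment analysis, DMSO as negative control.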

[12] = test system: zebrafish Estrogen Receptor (ER2b), gene 317733; assay: ATG_zfER2b_XSP2: Attagene TRANS-FACTORIAL Multi-Species (XSP2) HepG2 Assay for zebrafish Estrogen Receptor (ER2b) (AID 2283823);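 note: fitted upward as reporter gain over DMSO so potency reflects activation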
Method in brief: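 In this multiplexed trans-activation format, HepG2 cells expressing exogenous NR-Gal4 fusions drive GAL4-UAS reporters. Exposure lasts 24 h, and reporter mRNA induction is read by RT-PCR with capillary electrophoresis detection.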

[13] = test system: frog Androgen Receptor (AR), gene 399456; assay: ATG_frAR_XSP2: Attagene TRANS-FACTORIAL Multi-Species (XSP2) HepG2 Assay for frog Androgen Receptor (AR) (AID 2283824);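 note: reporter mRNA from GAL4-UAS units driven by Xenopus AR-Gal4 chimera; actives raise reporter signal above DMSO so AC50 reflects agonist-like induction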
Method in brief: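 Reporter transcript induction, read by RT-PCR with fluorescent capillary electrophoresis, in human liver HepG2 cells carrying an exogenous Xenopus AR-Gal4 fusion and GAL4-driven reporters; chemical exposure 24 hours, activity scored upward against DMSO controls.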

[14] = test system: zebrafish Androgen Receptor (AR), gene 100005148; assay: ATG_zfAR_XSP2: Attagene TRANS-FACTORIAL Multi-Species (XSP2) HepG2 Assay for zebrafish Androgen Receptor (AR) (AID 2283825);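 note: hits raise reporter mRNA above DMSO so AC50 reflects agonist-type gain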
Method in brief: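 After 24 h compound exposure in medium with 3 nM 6-alpha-fluorotestosterone plus 1.5 nM norgestrel, HepG2 cells carrying zebrafish AR–GAL4 reporter constructs were assessed for reporter mRNA gain by RT-PCR and capillary electrophoresis.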

[15] = target: Estrogen receptor (Homo sapiens) (UniProt P03372); assay: ATG_hERa_XSP2: Attagene TRANS-FACTORIAL Multi-Species (XSP2) HepG2 Assay for human Estrogen Receptor (ERa) (AID 2283827)
Method in brief: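 Trans-activation of exogenous human ERa-Gal4 chimera read in HepG2 as reporter transcript after 24 h exposure; medium included 3 nM 6-alpha-fluorotestosterone and 1.5 nM norgestrel. Quantified by RT-PCR with capillary electrophoresis, positive-direction fitting against DMSO.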

[16] = target: Estrogen receptor beta (Homo sapiens) (UniProt Q92731); assay: ATG_hERb_XSP2: Attagene TRANS-FACTORIAL Multi-Species (XSP2) HepG2 Assay for human Estrogen Receptor (ERb) (AID 2283813);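 note: actives raise reporter mRNA above DMSO so AC50 reflects agonist induction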
Method in brief: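 Transient TRANS reporter system in HepG2: after 24 h of chemical, RNA is reverse-transcribed, reporter cDNA amplified, FAM-labelled and sized by capillary electrophoresis. Induction of the human ERb-Gal4 reporter is measured relative to DMSO.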

[17] = target: human Androgen Receptor (AR), AR (gene 367) (UniProt P10275); assay: ATG_hAR_XSP2: Attagene TRANS-FACTORIAL Multi-Species (XSP2) HepG2 Assay for human Androgen Receptor (AR) (AID 2283820)
Method in brief: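 Reporter transcripts were measured by RT-PCR and capillary electrophoresis 24 h post-dosing, with gain of signal fitted against DMSO. Transiently transfected HepG2 cells expressed chimeric NR-Gal4 on GAL4-UAS reporters, with AR stimulated by 3 nM 6-alpha-fluorotestosterone and 1.5 nM norgestrel.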

[18] = ATG_M_19_XSP2: Attagene TRANS-FACTORIAL Multi-Species (XSP2) HepG2 Assay for M32 Transcription Factor (Internal Marker) (AID 2283822)
Method in brief: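 Internal background marker in a multi-species nuclear receptor TRANS panel: transfected HepG2 cells exposed 24 h, with 3 nM 6-alpha-fluorotestosterone and 1.5 nM norgestrel present. Readout is RT-PCR of reporter transcripts resolved by capillary electrophoresis, gain-of-signal versus DMSO.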

[19] = ATG_M_32_XSP2: Attagene TRANS-FACTORIAL Multi-Species (XSP2) HepG2 Assay for M19 Transcription Factor (Internal Marker) (AID 2283826)
Method in brief: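 Total RNA is taken from compound-treated HepG2 cells after 24 h and reverse-transcribed; reporter cDNA is PCR-amplified, end-labelled with 6-FAM, digested with HpaI for 2h at 37 C and sized by capillary electrophoresis. Activity is fitted in the positive direction against DMSO.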

[20] = target: GAL4 Transcription Factor (Internal Marker), GAL4 (gene 855828) (UniProt P04386); assay: ATG_GAL4_XSP2: Attagene TRANS-FACTORIAL Multi-Species (XSP2) HepG2 Assay for GAL4 Transcription Factor (Internal Marker) (AID 2283814);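 note: GAL4 reporter mRNA background control in MRTU transfected cells not a receptor target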
Method in brief: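 Background-control readout: gain-of-signal fitted against DMSO. After 24 h exposure of transfected HepG2 (MRTU, GAL4-UAS reporters; 3 nM 6-alpha-fluorotestosterone, 1.5 nM norgestrel present), transcripts quantified by RT-PCR and capillary electrophoresis fluorescence.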

Measured: AC50

Chain of Estrogen receptor beta (Homo sapiens) (Q92731 whole entry, looked up, the tested form may be a part): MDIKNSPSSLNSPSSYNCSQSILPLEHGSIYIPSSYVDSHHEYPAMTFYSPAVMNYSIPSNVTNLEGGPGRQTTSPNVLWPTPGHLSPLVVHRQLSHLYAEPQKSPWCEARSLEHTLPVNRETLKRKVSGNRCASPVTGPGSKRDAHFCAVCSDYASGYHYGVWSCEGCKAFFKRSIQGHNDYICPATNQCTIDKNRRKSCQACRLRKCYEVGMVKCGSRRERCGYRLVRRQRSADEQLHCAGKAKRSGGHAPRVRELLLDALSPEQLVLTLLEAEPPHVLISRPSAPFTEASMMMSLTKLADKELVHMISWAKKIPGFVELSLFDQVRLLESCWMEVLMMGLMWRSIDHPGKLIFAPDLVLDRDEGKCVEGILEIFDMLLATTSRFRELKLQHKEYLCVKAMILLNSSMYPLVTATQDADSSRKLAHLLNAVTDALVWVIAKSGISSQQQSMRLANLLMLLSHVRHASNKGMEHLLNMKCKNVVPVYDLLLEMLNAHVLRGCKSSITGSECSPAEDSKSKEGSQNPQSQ
Chain of chicken Estrogen Receptor (ERa), ESR1 (gene 396099) (P06212 whole entry, looked up, the tested form may be a part): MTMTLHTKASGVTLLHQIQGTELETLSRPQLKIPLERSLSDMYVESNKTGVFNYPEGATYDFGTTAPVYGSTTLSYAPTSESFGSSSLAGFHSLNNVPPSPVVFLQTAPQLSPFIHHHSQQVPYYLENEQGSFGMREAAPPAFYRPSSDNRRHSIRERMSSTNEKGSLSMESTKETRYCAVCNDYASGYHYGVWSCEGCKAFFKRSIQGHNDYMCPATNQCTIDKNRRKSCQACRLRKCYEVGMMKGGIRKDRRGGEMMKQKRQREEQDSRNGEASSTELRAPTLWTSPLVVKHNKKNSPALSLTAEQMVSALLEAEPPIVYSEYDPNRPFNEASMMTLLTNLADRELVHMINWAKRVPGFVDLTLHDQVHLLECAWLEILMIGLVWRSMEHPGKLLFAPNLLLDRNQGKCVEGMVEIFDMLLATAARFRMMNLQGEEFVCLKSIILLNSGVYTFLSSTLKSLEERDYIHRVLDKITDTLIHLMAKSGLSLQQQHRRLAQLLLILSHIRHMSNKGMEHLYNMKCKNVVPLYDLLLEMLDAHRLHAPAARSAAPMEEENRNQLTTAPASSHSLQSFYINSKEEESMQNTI
Chain of human Thyroid hormone Receptor beta (TRb), THRB (gene 7068) (P10828 whole entry, looked up, the tested form may be a part): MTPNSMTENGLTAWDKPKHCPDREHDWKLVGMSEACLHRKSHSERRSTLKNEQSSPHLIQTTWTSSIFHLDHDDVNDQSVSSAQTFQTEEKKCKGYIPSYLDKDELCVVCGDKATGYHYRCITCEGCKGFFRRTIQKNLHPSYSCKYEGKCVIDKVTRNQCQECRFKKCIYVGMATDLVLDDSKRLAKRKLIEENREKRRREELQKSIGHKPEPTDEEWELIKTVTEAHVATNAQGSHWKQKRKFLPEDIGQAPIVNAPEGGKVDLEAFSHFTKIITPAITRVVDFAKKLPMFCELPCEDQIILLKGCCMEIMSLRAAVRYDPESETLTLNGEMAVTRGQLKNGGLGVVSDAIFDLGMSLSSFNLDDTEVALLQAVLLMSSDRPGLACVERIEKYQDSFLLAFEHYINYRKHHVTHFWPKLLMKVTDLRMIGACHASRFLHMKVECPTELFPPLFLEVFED
Chain of Estrogen receptor (Homo sapiens) (P03372 whole entry, looked up, the tested form may be a part): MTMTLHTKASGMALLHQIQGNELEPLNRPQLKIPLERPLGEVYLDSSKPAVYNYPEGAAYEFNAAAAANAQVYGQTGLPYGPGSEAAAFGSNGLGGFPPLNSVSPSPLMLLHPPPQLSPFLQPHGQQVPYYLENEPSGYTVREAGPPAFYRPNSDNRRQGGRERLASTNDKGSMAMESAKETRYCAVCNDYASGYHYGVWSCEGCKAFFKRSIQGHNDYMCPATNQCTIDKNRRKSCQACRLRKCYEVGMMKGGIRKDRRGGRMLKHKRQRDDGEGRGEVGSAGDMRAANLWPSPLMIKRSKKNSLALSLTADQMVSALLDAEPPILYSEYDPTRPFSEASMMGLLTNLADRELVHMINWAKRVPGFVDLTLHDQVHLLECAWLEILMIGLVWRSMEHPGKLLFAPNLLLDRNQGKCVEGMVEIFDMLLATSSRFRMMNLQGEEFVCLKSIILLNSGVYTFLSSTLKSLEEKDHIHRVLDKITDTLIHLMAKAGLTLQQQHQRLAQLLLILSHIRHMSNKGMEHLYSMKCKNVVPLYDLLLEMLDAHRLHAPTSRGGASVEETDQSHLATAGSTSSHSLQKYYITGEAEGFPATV
Chain of zebrafish Thyroid Hormone Receptor beta (TRb), thrb (gene 30607) (Q9PVE4 whole entry, looked up, the tested form may be a part): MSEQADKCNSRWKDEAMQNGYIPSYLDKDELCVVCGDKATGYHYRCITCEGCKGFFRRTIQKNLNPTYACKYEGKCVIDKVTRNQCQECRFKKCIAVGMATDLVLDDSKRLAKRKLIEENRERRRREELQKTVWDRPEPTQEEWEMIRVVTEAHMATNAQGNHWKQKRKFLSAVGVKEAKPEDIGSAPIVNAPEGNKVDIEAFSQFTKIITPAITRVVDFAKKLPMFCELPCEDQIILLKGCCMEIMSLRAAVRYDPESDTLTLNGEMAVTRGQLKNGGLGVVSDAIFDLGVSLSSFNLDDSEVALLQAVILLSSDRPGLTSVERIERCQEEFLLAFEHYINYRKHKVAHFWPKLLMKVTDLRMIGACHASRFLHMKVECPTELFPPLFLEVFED
Chain of zebrafish Estrogen Receptor (ER1), esr1 (gene 259252) (P57717 whole entry, looked up, the tested form may be a part): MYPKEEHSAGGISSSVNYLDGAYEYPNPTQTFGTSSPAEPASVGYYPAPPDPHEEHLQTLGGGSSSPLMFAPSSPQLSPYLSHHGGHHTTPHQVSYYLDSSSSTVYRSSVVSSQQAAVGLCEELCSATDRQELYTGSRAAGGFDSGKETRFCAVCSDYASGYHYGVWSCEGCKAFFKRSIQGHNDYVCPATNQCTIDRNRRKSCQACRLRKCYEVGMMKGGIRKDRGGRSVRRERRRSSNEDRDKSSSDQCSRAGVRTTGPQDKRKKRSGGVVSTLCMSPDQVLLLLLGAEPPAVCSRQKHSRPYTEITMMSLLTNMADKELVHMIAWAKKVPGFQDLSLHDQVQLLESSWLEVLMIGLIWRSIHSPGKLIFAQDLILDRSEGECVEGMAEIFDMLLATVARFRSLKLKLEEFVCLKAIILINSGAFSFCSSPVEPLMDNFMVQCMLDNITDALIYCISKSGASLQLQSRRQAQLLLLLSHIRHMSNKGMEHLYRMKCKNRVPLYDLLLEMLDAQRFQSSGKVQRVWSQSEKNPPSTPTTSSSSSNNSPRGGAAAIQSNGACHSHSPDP
Chain of human Androgen Receptor (AR), AR (gene 367) (P10275 whole entry, looked up, the tested form may be a part): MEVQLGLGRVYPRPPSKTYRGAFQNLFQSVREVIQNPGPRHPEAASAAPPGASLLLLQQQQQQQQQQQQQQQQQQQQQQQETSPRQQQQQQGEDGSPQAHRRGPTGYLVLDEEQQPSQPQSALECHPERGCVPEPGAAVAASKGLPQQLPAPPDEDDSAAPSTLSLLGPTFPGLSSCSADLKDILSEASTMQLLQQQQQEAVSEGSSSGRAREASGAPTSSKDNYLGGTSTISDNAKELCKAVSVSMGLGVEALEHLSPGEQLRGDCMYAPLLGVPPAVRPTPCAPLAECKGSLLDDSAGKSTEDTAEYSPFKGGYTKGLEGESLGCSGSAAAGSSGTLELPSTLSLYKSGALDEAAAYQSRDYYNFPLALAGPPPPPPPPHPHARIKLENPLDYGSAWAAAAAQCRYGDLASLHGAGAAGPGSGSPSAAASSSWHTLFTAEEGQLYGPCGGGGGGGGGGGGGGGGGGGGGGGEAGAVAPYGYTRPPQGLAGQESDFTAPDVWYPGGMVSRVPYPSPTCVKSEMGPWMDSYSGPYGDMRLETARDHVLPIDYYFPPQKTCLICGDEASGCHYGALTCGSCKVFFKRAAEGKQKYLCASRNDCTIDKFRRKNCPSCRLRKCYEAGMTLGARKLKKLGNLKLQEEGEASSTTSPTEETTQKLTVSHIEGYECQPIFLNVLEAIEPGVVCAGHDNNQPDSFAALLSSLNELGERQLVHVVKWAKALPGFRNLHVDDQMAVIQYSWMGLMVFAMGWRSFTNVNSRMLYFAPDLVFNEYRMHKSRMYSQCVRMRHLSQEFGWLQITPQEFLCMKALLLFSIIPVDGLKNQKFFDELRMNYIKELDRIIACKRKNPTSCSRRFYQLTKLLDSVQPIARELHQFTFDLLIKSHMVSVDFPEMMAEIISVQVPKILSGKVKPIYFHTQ
Chain of GAL4 Transcription Factor (Internal Marker), GAL4 (gene 855828) (P04386 whole entry, looked up, the tested form may be a part): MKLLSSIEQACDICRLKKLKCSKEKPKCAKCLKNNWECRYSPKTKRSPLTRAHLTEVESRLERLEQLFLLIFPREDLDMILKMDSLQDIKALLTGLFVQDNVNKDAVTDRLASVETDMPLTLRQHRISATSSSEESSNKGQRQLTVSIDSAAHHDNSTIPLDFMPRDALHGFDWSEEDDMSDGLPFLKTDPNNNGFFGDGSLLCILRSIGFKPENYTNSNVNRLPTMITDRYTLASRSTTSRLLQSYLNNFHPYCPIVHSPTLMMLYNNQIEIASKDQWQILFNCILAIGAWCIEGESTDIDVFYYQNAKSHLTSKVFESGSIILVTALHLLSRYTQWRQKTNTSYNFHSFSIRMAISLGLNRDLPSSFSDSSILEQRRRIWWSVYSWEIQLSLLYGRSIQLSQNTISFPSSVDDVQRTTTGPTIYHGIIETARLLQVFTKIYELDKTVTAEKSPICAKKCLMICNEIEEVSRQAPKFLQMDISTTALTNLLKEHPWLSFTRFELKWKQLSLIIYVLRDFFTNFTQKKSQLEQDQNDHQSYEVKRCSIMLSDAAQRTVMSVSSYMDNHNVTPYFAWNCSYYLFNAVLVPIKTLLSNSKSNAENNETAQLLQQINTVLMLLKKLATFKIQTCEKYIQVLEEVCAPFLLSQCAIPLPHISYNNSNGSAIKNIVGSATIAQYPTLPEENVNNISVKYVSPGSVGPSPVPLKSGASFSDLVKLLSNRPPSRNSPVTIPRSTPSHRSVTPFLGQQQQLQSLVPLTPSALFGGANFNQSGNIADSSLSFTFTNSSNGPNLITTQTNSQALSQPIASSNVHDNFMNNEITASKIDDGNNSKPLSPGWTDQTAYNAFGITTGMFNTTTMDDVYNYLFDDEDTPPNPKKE

C[C@]12CCC(=O)C=C1CC[C@@H]1[C@@H]2CC[C@@]2(C)[C@H]1CC[C@]2(C)O
inactive: [1] | [2] | [3] | [4]
active: [5] 2.1 nM | [6] 3.41 nM | [7] 51.6 nM | [8] 2.03 nM | [9] 2.5 nM | [10] 0.725 nM | [11] 2.25 nM | [12] 8.34 nM | [13] 7.39 nM | [14] 2.51 nM | [15] 0.000744 µM

CCC(=O)O[C@H]1CC[C@H]2[C@@H]3CCC4=CC(=O)CC[C@]4(C)[C@H]3CC[C@]12C
inactive: [4] | [16] | [6] | [7] | [10] | [17]
active: [5] 17.3 nM and 5.27 nM | [8] 12.6 nM and 25.4 nM | [9] 27.7 nM and 13.2 nM | [10] 24.7 nM | [11] 10.9 nM and 4.11 nM | [12] 29.8 nM and 27.2 nM | [15] 10.5 nM and 7.8 nM

ClC(Cl)=C(c1ccc(Cl)cc1)c1ccc(Cl)cc1
active: [5] 10000 nM | [8] 3270 nM | [12] 7900 nM | [15] 5.03 µM
inactive: [1] | [2] | [3] | [7] | [9] | [11] | [18] | [19]

CC(C)(O)C(=O)Nc1ccc([N+](=O)[O-])c(C(F)(F)F)c1
active: [1] 18200 nM | [2] 50000 nM | [12] 36100 nM | [15] 100 µM
not listed: [6] | [10] | [13] | [14] | [17] | [18]
inactive: all other assays above

C[C@]12CCC(=O)C=C1CC[C@@H]1[C@@H]2CC[C@]2(C)C(=O)CC[C@@H]12
active: [5] 12.9 nM and 12 nM | [16] 19.2 nM | [6] 2080 nM | [7] 3130 nM | [8] 9.2 nM and 10.8 nM | [9] 28.2 nM and 100 nM | [10] 379 nM | [11] 19.2 nM and 24 nM | [12] 58.9 nM and 39.4 nM | [15] 10.2 nM and 16.5 nM
inactive: [1] | [2] | [3] | [4] | [16] | [6] | [7] | [10]

CC(c1ccc(O)cc1)(c1ccc(O)cc1)c1ccc(O)cc1
active: [10] 314 nM | [12] 688 nM | [13] 267 nM
inactive: [4] | [5] | [6] | [7] | [8] | [9] | [10] | [11] | [18] | [12] | [13] | [19] | [15]
